# The panel holds about 79,000 compounds, 15% with a hit somewhere; the sample as a whole holds those more often. Unmarked numbers belong to inactive results. The source made the active and inactive calls. No stated cut-off is given here; in the data, active means growth inhibition above about 70%; inactive means the rest.
# Tests used:
# [1] = NCI Yeast Anticancer Drug Screen. Data for the rad50 strain (AID 155);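 further: 0% = growth of vehicle-only cultures of the same strain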; details: S. cerevisiae rad50 strain growth inhibition, stronger effect = higher value
# How it was run: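 Growth of the mutant yeast was measured after compound exposure and referenced to vehicle-treated cultures.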
# [2] = NCI Yeast Anticancer Drug Screen. Data for the mec2-1 strain (AID 157); details: S. cerevisiae mec2-1 strain, stronger effect = higher value
# How it was run: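 Test agents were screened against the mec2-1 yeast strain, with defined DNA repair or cell cycle alteration. Growth was scored as inhibition against vehicle-only controls.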
# [3] = NCI Yeast Anticancer Drug Screen. Data for the sgs1 mgt1 strain (AID 161);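 further: 0% = growth of cultures given vehicle only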; details: S. cerevisiae sgs1 mgt1 strain, stronger effect = higher value
# How it was run: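 Test agents were incubated with a DNA-repair-mutant yeast strain. Growth was then read and compared against vehicle-treated controls.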
# [4] = NCI Yeast Anticancer Drug Screen. Data for the cln2 rad14 strain (AID 165);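 further: 0% = growth equal to vehicle treated cultures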; details: S. cerevisiae cln2 rad14 strain, stronger effect = higher value
# How it was run: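 Growth of compound-exposed yeast (cln2 rad14 genotype) measured and expressed as inhibition relative to vehicle.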
# [5] = NCI Yeast Anticancer Drug Screen. Data for the bub3 strain (AID 167); details: S. cerevisiae bub3 mutant strain, stronger effect = higher value
# How it was run: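 Whole-cell yeast assay. The mutant strain was incubated with compounds, and growth inhibition was determined by comparison with vehicle-treated cells.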
# [6] = NCI Yeast Anticancer Drug Screen. Data for the mlh1 rad18 strain (AID 175); details: S. cerevisiae mlh1 rad18 strain growth inhibition, stronger effect = higher value
# How it was run: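 In this whole-cell yeast screen, a strain with altered DNA damage repair is challenged with compound, and its growth is measured against matched vehicle-treated controls.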
# [7] = at 5.0 µM (retest, dose inferred, filed as 0.5)
# [8] = at 50.0 µM (retest, dose inferred, filed as 5.0)
Structure (SMILES),"growth inhibition [1, 7]","growth inhibition [1, 8]",growth inhibition ([1]; at 50.0 µM),"growth inhibition [2, 7]","growth inhibition [2, 8]",growth inhibition ([2]; at 50.0 µM),"growth inhibition [3, 7]","growth inhibition [3, 8]",growth inhibition ([3]; at 50.0 µM),"growth inhibition [4, 7]","growth inhibition [4, 8]",growth inhibition ([4]; at 50.0 µM),"growth inhibition [5, 7]","growth inhibition [5, 8]",growth inhibition ([5]; at 50.0 µM),"growth inhibition [6, 7]","growth inhibition [6, 8]",growth inhibition ([6]; at 50.0 µM)
O=C1Nc2c(Cl)cc(Cl)cc2/C1=N/N=C/c1ccccc1O,12%,41%,3.5%,13%,42%,17.1%,10%,41%,87.2% (active),15%,48%,89.8% (active),18%,54%,88.2% (active),15%,72% (active),91% (active)
O=C1/C(=C/c2ccccc2)CN(C(=O)CCN2CCCC2)C/C1=C\c1ccccc1,5%,83% (active),91.8% (active),10%,86% (active),90.5% (active),99% (active),96% (active),91.3% (active),99% (active),96% (active),89.7% (active),99% (active),96% (active),92.2% (active),2%,89% (active),90.5% (active)
O=c1cc(-c2cccc(OCc3ccccc3)c2)[nH]c2cc3c(cc12)OCO3,19%,6%,21.3%,16%,12%,-21.4%,21%,16%,17.1%,0%,11%,5.75%,14%,6%,19.9%,22%,10%,-51.5%
CCCCC(CC)CCC(C)OC(=O)C(O)c1ccccc1 (configuration not stated),-1%,86% (active),61.8%,-6%,87% (active),86.7% (active),-4%,85% (active),83% (active),1%,82% (active),32.5%,1%,88% (active),75.5% (active),-4%,90% (active),87.8% (active)
O=C(/C=C\c1ccccc1)/C=C/c1ccccc1,4%,39%,40.5%,-2%,8%,12.6%,0%,24%,28.2%,-1%,4%,-14.3%,7%,53%,27.9%,-1%,17%,70.8% (active)
COC(=O)CC1(O)c2cc(OC)c3cccc(OC)c3c2CCC1(C)C(=O)OC (configuration not stated),88% (active),97% (active),92.9% (active),91% (active),99% (active),88.8% (active),85% (active),99% (active),95.2% (active),80% (active),97% (active),96% (active),83% (active),98% (active),88.5% (active),92% (active),98% (active),94.8% (active)
O=C(/C=C\c1ccc([N+](=O)[O-])o1)/C=C/c1ccc([N+](=O)[O-])o1,36%,96% (active),96.8% (active),33%,98% (active),97.1% (active),52%,98% (active),95% (active),28%,97% (active),92.7% (active),38%,97% (active),94.9% (active),91% (active),96% (active),98.2% (active)
Nc1ccc(Cl)c2ccccc12,-1%,42%,84.2% (active),-4%,20%,76.8% (active),-5%,12%,71.2% (active),40%,26%,53.5%,6%,48%,57.9%,-4%,33%,74.5% (active)
O=[N+]([O-])c1ccccc1N=Nc1c(O)[nH]c2cccc(C(F)(F)F)c12,50%,86% (active),93.9% (active),52%,81% (active),18.5%,60%,90% (active),83.5% (active),-60%,92% (active),50.2%,47%,77% (active),46.5%,84% (active),97% (active),95.1% (active)

# Reference: PubChem BioAssay (NCI)
